The values that follow come from PubChem BioAssay AID588676 (Johns Hopkins Ion Channel Center, 2011).

In all, about 310,000 compounds went through this assay and about 3,900 (1.3%) were called active.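 Rule for the calls: active = calcium-response B-score plate-corrected more than 3 library SD below zero, starting fluorescence within 5 deviations, no agonist response on first addition; inactive = the rest.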 The entries come from a sample that favours actives as a whole.

In this assay the target is Mas-related G-protein coupled receptor member X1 (Homo sapiens) (UniProt Q96LB2). The assay is described as follows: blockade of BAM8-22-evoked MrgX1 calcium response – HEK293 cells, Fluo-4 calcium flux, primary screen (AID 588676).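 For B-score: peak minus trough fluorescence over baseline after final BAM8-22 challenge near maximal dose.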 Particulars: Fluo-4, BAM8-22 antagonism, at 10 µM; active compounds read low. In general terms: A change in cytosolic calcium serves as a functional read-out for many receptors and channels.
Sequence of Mas-related G-protein coupled receptor member X1 (Homo sapiens) (Q96LB2 whole entry, looked up): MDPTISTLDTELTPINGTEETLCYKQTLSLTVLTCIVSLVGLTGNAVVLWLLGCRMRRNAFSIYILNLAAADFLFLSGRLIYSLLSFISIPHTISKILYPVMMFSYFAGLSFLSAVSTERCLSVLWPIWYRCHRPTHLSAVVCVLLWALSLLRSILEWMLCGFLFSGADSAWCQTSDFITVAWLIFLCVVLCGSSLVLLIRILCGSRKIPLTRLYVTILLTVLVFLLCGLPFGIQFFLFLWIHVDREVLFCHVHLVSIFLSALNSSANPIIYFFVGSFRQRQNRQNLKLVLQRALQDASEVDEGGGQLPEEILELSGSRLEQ
With `CC1(C)C(C=C(Cl)Cl)C1C(=O)NC(O)C(=O)c1ccccc1` (stereo unspecified), the B-score entry is “inactive”.
For `CCc1ccc(OC(C)C(=O)Nc2ccc(S(=O)(=O)Nc3cc(C)on3)cc2)cc1` (stereo unspecified), the B-score result was “inactive”.
As to `CCCOc1ccc(CNC(=O)C2CCN(c3nn4c(=O)cc(C)nc4s3)CC2)cc1`, the B-score result was “inactive”.
For `CCN(Cc1ccccc1)S(=O)(=O)c1cc(C(=O)O)ccc1OC`, the B-score entry is “inactive”.
To `Cc1ccc(Nc2nc(-c3ccc(O)cc3O)cs2)nc1` belongs -4.59 (active); to `CCC(=O)NC(NCC1CCCO1)C(Cl)(Cl)Cl` (stereo unspecified), “inactive”.
For `CCOc1ccc(CN2CCC(n3nccc3NC(=O)C3CC3)CC2)cc1CO`, the B-score entry was “inactive”.
For the compound `CN1CCCN(S(=O)(=O)c2ccc3c(c2)OCCO3)CC1`, the B-score entry is “inactive”.
In the case of `O=C(NCCCN1CCCC1=O)c1cccc(S(=O)(=O)NCc2ccccc2)c1` it was “inactive”; in that of `CCOC(=O)c1c(C)[nH]c(=S)c(C#N)c1-c1ccccc1`, -6.66 (active); in that of `O=c1cc(CO)oc(C(Nc2cccc([N+](=O)[O-])c2)c2ccccn2)c1O` (stereo unspecified), -4.59 (active).
With `Cc1cccc(-[n+]2c(-c3cccc(Br)c3)[nH]c3nc4ccccc4nc32)c1`, the B-score result was “inactive”.
As for `Cc1cc(NC(=O)[C@H](C)NC(=O)c2ccco2)ccc1Br`, the B-score entry was “inactive”.
`C1=C(N2CCOCC2)/C(=C/c2nc3ccccc3[nH]2)CC1`: the B-score is -5.3 (active).
To `CCOc1ccc(CN2CCN(Cc3ccc4cc(F)ccc4n3)CC2CCO)cc1` (stereo unspecified) belongs “inactive”.
In the case of `CSCC[C@H](NC(=O)N1CCn2c1nc1ccccc12)C(=O)NCc1ccc2c(c1)OCO2`, the B-score entry is “inactive”.
As to `Cc1nn(-c2ccccc2)c(C)c1NC(=O)CCl`, the B-score entry was “inactive”.
To `Cc1ccc(S(=O)(=O)N2CCN(C(=O)c3ccccc3-c3nc4ccccc4s3)CC2)c(C)c1` belongs -4.66 (active); to `COc1cc(OC)cc(C(=O)NCCCn2ccnc2)c1`, “inactive”.
As for `COc1ccc(Br)cc1/C=N/n1c(C)nnc1C`, the B-score entry was “inactive”.
In the case of `COc1ccc([N+](=O)[O-])cc1-c1nc2ccccc2nc1-c1ccccc1` it was “inactive”; in that of `O=C(C1=C[C@H](C2CC2)C[C@H](OCc2ccc(CO)cc2)O1)N1CCN(Cc2ccccc2)CC1`, “inactive”; in that of `Cc1ccc(C(=O)OC2=CC(=O)CC(C)(C)C2)cc1`, “inactive”.
As to `O=C(COc1nsnc1N1CCOCC1)Nc1ccccc1Cl`, the B-score entry was “inactive”.
For the compound `COc1ccc(NC(C(=O)Nc2cccc(C(C)=O)c2)c2ccccc2)cc1` (stereo unspecified), the B-score result was “inactive”.
With `N/C(=N\OS(=O)(=O)c1cccc([N+](=O)[O-])c1)c1ccncc1`, the B-score result is “inactive”.
To `O=C(NCC1CCCO1)c1ccccc1-c1nc(-c2ccccc2Cl)no1` (stereo unspecified) belongs “inactive”.
Turning to `CCOc1ccc(NC(=O)COc2ccc(C(=O)N3CCC(C(N)=O)CC3)cc2OC)cc1`, the B-score is -8.23 (active).
Consider `COC(=O)C(C(=O)Nc1cccc(C)n1)C1CCCCCC1` (stereo unspecified), for which the B-score result is “inactive”.
To `COc1ccc(NC(=S)N2N=CCC2c2ccccc2)cc1` (stereo unspecified) belongs -7.31 (active).
In the case of `CC1(C)Cc2c(C#N)c(SCc3nc4ccccc4[nH]3)nc(N3CCOCC3)c2CO1` it was “inactive”; in that of `Cc1nc(-c2ccc(F)cc2)c(CC(=O)N2CCN(S(=O)(=O)c3ccc(F)cc3)CC2)s1`, “inactive”.
For the compound `Cc1cc(C)n(CCNC(=O)CC2C(=O)NCCN2Cc2ccc(C)o2)n1` (stereo unspecified), the B-score is -4.73 (active).
In the case of `COc1cccc(-c2cccc(NC(=O)C3CCN(C4CCC4)CC3)c2)c1` it was “inactive”; in that of `Cc1cccc(C)c1NC1=NC(=S)N(c2ccc(N(C)C)cc2)C1(C)C`, “inactive”; in that of `COc1ccc(-n2nc3c(N4CCC(C(=O)NCc5ccccc5)CC4)nnc(C)c3c2C)cc1`, “inactive”.
Turning to `CC1CC(C)CN(C(=O)CCNC(=O)Cn2cnc3ccccc3c2=O)C1` (stereo unspecified), the B-score entry is “inactive”.
Take `CCOC(=O)Nc1ccc2c(c1)N(C(=O)CCCl)c1ccccc1[S@]2=O`: the B-score entry was “inactive”.
To `Cc1nn(C)c(C)c1Sc1ccccc1N` belongs “inactive”; to `Cc1cc(NC(=O)/C=C/C(=O)N(c2ccccc2C)C(C(=O)NC2CCCC2)c2ccc(F)cc2)no1` (stereo unspecified), “inactive”; to `Nc1nc(NCC2CCCO2)nc(Nc2ccccc2F)c1[N+](=O)[O-]` (stereo unspecified), “inactive”.
For the compound `CN1C(CC(=O)Nc2ccc(Br)cc2)c2ccccc2CC1(C)C` (stereo unspecified), the B-score was -5.82 (active).
In the case of `COc1ccc(NS(=O)(=O)c2cc(NC(=O)CC(=O)c3ccc([N+](=O)[O-])cc3)ccc2C)cc1` it was “inactive”; in that of `CCOC(=O)Cn1c(O)c(N=NC(=O)CNC(=O)Cc2ccccc2)c2ccccc21`, “inactive”.
To `CCOC(=O)C1CCN(C(=O)CN2C(=O)c3cccnc3Oc3ccc(C)cc32)CC1` belongs “inactive”; to `COc1ccc(Cl)cc1NS(=O)(=O)c1cccc(C(=O)NC2CCC(O)CC2)c1` (stereo unspecified), “inactive”; to `O=C(NCCCc1ccccc1)C(=O)c1c[nH]c2ccccc12`, “inactive”.
To `CCOCCCn1c(NN)nc2ccccc2c1=O` belongs “inactive”.
With `O=C(Cc1ccccn1)c1ccc(O)cc1O`, the B-score is -4.66 (active).
In the case of `COCCCN(C(=O)Cn1ncc2c(=O)oc3ccc(C)cc3c21)C(C)c1ccncc1` (stereo unspecified), the B-score was -9.22 (active).
As to `Cc1cc2oc(=O)cc(CN3CCN(S(=O)(=O)c4cccs4)CC3)c2cc1C(C)C`, the B-score entry is “inactive”.
In the case of `COc1ccc(C(=O)Cc2cnn(-c3ccccc3)c2)c(O)c1` it was “inactive”; in that of `CCCC(=O)Nc1ccc2c(c1)nc(CCNC(=O)c1ccco1)n2C`, “inactive”; in that of `CCOC(=O)CNC(=O)CSc1nc2cccnc2n1CC`, -8.3 (active).
In the case of `CCOC(=O)c1c(NC(=O)C(C)Sc2c[nH]c3ccccc23)sc2c1CCC2` (stereo unspecified) it was “inactive”.
To `COc1ccc(N2CC(NS(=O)(=O)c3ccc4ccccc4c3)CC2=O)cc1` (stereo unspecified) belongs “inactive”; to `O=C(O)c1ccc(N/N=C/c2ccc3ncccc3c2)cc1`, “inactive”; to `OCC1(Cc2ccccc2C(F)(F)F)CCN(Cc2cccc3cnccc23)CC1`, -7.22 (active).
Regarding `COC(=O)c1c(NC(=O)c2c(Cl)cnn2C)sc(C)c1C`, the B-score was -4.74 (active).
Turning to `COc1cccc(CNC(=O)C2CCN(S(=O)(=O)c3cccc4cccnc34)CC2)c1`, the B-score is -4.66 (active).
In the case of `O=c1[nH]c(N2CCOCC2)nc2ccccc12`, the B-score result was “inactive”.
In the case of `Cc1c(C)c(C)c(S(=O)(=O)NCCc2ccccn2)c(C)c1C`, the B-score entry was “inactive”.
`O=C(CN1CCSCC1)N/N=C/c1ccc(Cl)cc1`: the B-score result is “inactive”.
In the case of `Cc1nn(-c2ccccc2)c(C)c1NC(=O)COC(=O)c1cc(Cl)ccc1O` it was “inactive”; in that of `CCOC(=O)N1CCN(S(=O)(=O)c2ccc(OC)cc2)CC1`, “inactive”.
As to `Cc1ccc(S(=O)(=O)NNC(=O)/C=C/c2cccc(F)c2)cc1`, the B-score result was “inactive”.
Turning to `COc1cc(C(=S)N2CCOCC2)cc(OC)c1OC(=O)c1cc([N+](=O)[O-])c(C)c([N+](=O)[O-])c1`, the B-score result is “inactive”.
To `CCOc1ccc(CCNC(=O)C2CCN(c3ccc(N4CCOCC4)nn3)CC2)cc1OCC` belongs “inactive”.
To `CC(=O)Nc1ccc(OC(=O)COc2ccc(Br)cc2)cc1` belongs -4.53 (active); to `Cc1ccc(C(c2nnnn2CS(=O)(=O)c2ccc(C)cc2)N2CCC(C)CC2)cc1` (stereo unspecified), “inactive”; to `CCCOc1ccc(Cc2c(Cl)nc(SC)nc2NC)cc1`, “inactive”.
To `Cc1ccc(Cc2cnc(N)s2)o1` belongs -6.78 (active).
Turning to `COc1ccc(CNC(=O)CSc2n[nH]c(N)n2)cc1OC`, the B-score entry was “inactive”.
To `CCOc1ccccc1NC(=O)CCN1CCN(S(=O)(=O)c2ccc(OC)cc2)CC1` belongs -4.98 (active).
Regarding `CC(=O)c1cnn(-c2cc(Oc3ccc(F)cc3)ncn2)c1C`, the B-score result is “inactive”.
For `O=C(Cn1ccc([N+](=O)[O-])n1)NCc1cccs1`, the B-score result is “inactive”.
For the compound `COCc1nnc(NC(=O)c2ccc3c(c2)OCO3)s1`, the B-score is -5.8 (active).
Consider `CC(Sc1cccc[n+]1[O-])C(=O)Nc1cccc(S(=O)(=O)N2CCOCC2)c1` (stereo unspecified), for which the B-score entry is “inactive”.
To `COc1cc2c(C(=O)N3CCN(C)CC3)c(CSc3ccccc3)n(C)c2cc1Br` belongs “inactive”; to `CCCN1C2CCCC1CC(NC(=O)NC13CC4CC(CC(C4)C1)C3)C2` (stereo unspecified), “inactive”; to `OC(COc1ccc2ccccc2c1)Cn1cncn1` (stereo unspecified), “inactive”.
To `COc1ccc(-c2noc(C(C)NS(=O)(=O)c3ccc(NC(C)=O)cc3)n2)cc1` (stereo unspecified) belongs “inactive”.
As for `Cc1cccc(N(C(=O)c2csnn2)C(C(=O)NCc2ccccc2)c2ccncc2)c1` (stereo unspecified), the B-score result is “inactive”.
In the case of `O=C1c2cccc3cccc(c23)C(=O)N1c1cccc(O)c1` it was “inactive”.
Consider `CCC(=O)N(C)C(c1ccccc1Cl)c1nnnn1-c1c(C)cccc1C` (stereo unspecified), for which the B-score result is “inactive”.
As for `COc1ccc(S(=O)(=O)N2CCCC2)c(C)c1C`, the B-score result is “inactive”.
Consider `COc1cc(CN2CCNC(=O)C2CC(=O)NCCc2ncccc2C)cc(OC)c1` (stereo unspecified), for which the B-score entry is “inactive”.
On to `COc1ccc(-c2ocnc2C(=O)Nc2ccc3c(c2)CCC3)cc1`, for which the B-score result was “inactive”.
On to `CC(NC(=O)c1ccccc1F)c1cccc2ccccc12` (stereo unspecified), for which the B-score result was “inactive”.
In the case of `Cn1nc(C(C)(C)C)c(NC(=O)c2sccc2Cl)c1C(C)(C)C`, the B-score result was “inactive”.
To `O=C(c1cc(-c2ccccc2O)on1)N1CCCC1` belongs “inactive”; to `O=[N+]([O-])c1ccc(NC(=S)N2CCN(c3ccccn3)CC2)cc1`, “inactive”; to `CCOC(=O)c1c(NC(=O)CSc2nccc(=O)[nH]2)sc(C)c1C`, “inactive”.
Consider `COc1cc(SC#N)ccc1N=Cc1c(C)[nH]n(-c2ccc(C)cc2)c1=O`, for which the B-score result was “inactive”.
In the case of `Cc1ccnc(NC(=O)Cn2ccc([N+](=O)[O-])n2)c1` it was “inactive”.
For `Cc1nn(Cc2ccccc2)c2c1C(c1ccccc1)C(C#N)=C(N)O2` (stereo unspecified), the B-score entry is “inactive”.
In the case of `COc1ccccc1C1C(C#N)=C(N)Oc2c1c(-c1ccccc1)nn2-c1ccccc1` (stereo unspecified) it was “inactive”; in that of `Cc1ccc2oc(=O)c3cnn(CC(=O)N(Cc4ccco4)C4CCCCC4)c3c2c1`, “inactive”.
To `COc1cccc(OCCOc2cccc(/C=N/n3cnnc3)c2)c1` belongs “inactive”.
Turning to `COc1ccc(C(=O)CSc2nccc(=O)[nH]2)cc1`, the B-score result was “inactive”.
In the case of `Cc1cc(Nc2cc(N3CCN(C)CC3)nc(Sc3ccc(NC(=O)C4CC4)cc3)n2)n[nH]1` it was -6.92 (active).
